Here are results for 41 molecules from PubChem BioAssay (NCATS).

Experiment [1] in a line: qHTS assay for measurement of the activity of small molecule inhibitors on Zika virus induced Caspase-3 activity in human iPSC derived neural progenitor cells (hNPCs) (AID 1224857). Also: % of control where 0% means no effect; nearly all actives have a fitted effect of over 65% in size. The gist of the method: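 Cells were plated at 350 per well and grown 16 to 20 hours. Compound pretreatment lasted one hour, after which ZIKV (2 FFU/cell) was added for 6 hours. Percent inhibition was normalized between uninfected and infected controls.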

Experiment [2] in a line: qHTS assay for measurement of the activity of small molecule inhibitors on Zika virus induced Caspase-3 activity in human astrocytoma cells (AID 1224859).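 Also: plate controls were ZIKV-infected untreated cells for no effect and uninfected cells for full effect.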 The gist of the method:
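Percent inhibition of virus-induced caspase-3/7 signal is calculated against uninfected and ZIKV-infected control cells. Cells are SNB-19, infected at 2 FFU/cell for 6 h after 1 h compound exposure.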
Background: In qHTS, concentration-response curves come from the screen itself.

The nature of experiment [3]: qHTS assay to identify small molecule inhibitors of chordoma cells - UCH-1 (AID 1259355). Also: % is scaled to controls: 0 for no effect and ±100 for the full control effect; nearly all actives have a fitted effect of over 55% in size. The gist of the method: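 A 48hr growth-inhibition format: each drug tested at 15 concentrations together with added auranofin, camptothecin, doxorubicin, rubitecan and topotecan, with cell viability quantified as CellTiter-Glo luminescence.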
Experiment [4] is described as follows: qHTS profiling of the MIPE4 collection as inhibitors of Plasmodium falciparum (3D7) proliferation (AID 743344; call rule not given here;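 also: scaled between DMSO vehicle wells and 0.29 µM artemisinin as full inhibition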). To be noted: P. falciparum 3D7 in erythrocytes, SYBR Green DNA fluorescence, 72 h; at 9.64 µM (top of the series) unless noted. The gist of the method: (§1)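 Parasite DNA was quantified by SYBR Green I fluorescence (ex 485, em 535 nm) after overnight lysis in saponin/Triton buffer at room temperature. Cultures at 0.3% parasitemia and 2.5% hematocrit were first exposed to compound for 72 h at 37 C; signals were normalised to artemisinin (0.29 uM) and vehicle wells.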

Experiment [5] in a line: qHTS profiling of the MIPE4 collection as inhibitors of Plasmodium falciparum (DD2) proliferation (AID 743345; call rule not given here). To be noted: P. falciparum Dd2 in erythrocytes, SYBR Green DNA, 72 h; at 9.64 µM (top of the series) unless noted. The gist of the method:
as §1

The nature of experiment [6]: qHTS profiling of the MIPE4 collection as inhibitors of Plasmodium falciparum (DD2) proliferation (Rep 2) (AID 743346; call rule not given here). To be noted: P. falciparum Dd2 in erythrocytes, SYBR Green DNA, 72 h; at 9.64 µM (top of the series) unless noted. In short, it runs like this:
as §1

Experiment [7] can be described thus: qHTS profiling of the MIPE4 collection as inhibitors of Plasmodium falciparum (HB3) proliferation (AID 743347; call rule not given here;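 also: plate controls were DMSO vehicle wells for no effect and artemisinin wells for full effect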). Conditions: P. falciparum HB3 in erythrocytes, SYBR Green DNA, 72 h; at 9.64 µM (top of the series) unless noted. The gist of the method:
as §1

Experiment [8] is described as follows: qHTS profiling for inhibitors of Plasmodium falciparum (3D7) proliferation (AID 743322; call rule not given here;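 also: infected erythrocytes exposed to compound for 72 h before lysis; 100% = DMSO vehicle wells and 0% = 0.29 µM artemisinin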). Conditions: P. falciparum 3D7 proliferation; at 28.7 µM (top of the series). The gist of the method: as §1
The nature of experiment [9]: qHTS profiling for inhibitors of Plasmodium falciparum (DD2) proliferation (AID 743323; call rule not given here). To be noted: lower = more inhibition; at 28.7 µM (top of the series). The gist of the method:
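SYBR Green fluorescence (ex 485, em 535 nm) of lysed cultures gives parasite DNA content; wells normalized to artemisinin (0.29 uM) and DMSO controls. Infected red cells: 0.3% parasitemia, 2.5% hematocrit, 72 h, 37 C.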

The nature of experiment [10]: qHTS profiling for inhibitors of Plasmodium falciparum (HB3) proliferation (AID 743324).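 Also: 100% = DMSO vehicle wells and 0% = artemisinin-treated control wells.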 To be noted: Plasmodium falciparum HB3 blood-stage proliferation; at 28.7 µM (top of the series). The gist of the method: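 SYBR Green fluorescence (485 ex/535 em) of lysed cultures, incubated overnight at room temperature in the dark, quantifies parasite DNA. Infected erythrocytes at 0.3% parasitemia and 2.5% hematocrit were exposed 72 h; values normalized to DMSO and 0.29 uM artemisinin controls.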

Inconclusive results are not listed. Active and inactive are the calls of the source. Unless noted, calls follow the shape of the dose curve; as a rule, active = well fitted curve in the direction sought with a large enough effect; inconclusive = small, poorly fitted or top-dose-only effect, or another doubt; inactive = no such curve, though single readings can be large; an effect the other way counts as inactive or inconclusive.

In the case of `CC[N+](C)(CC)CCOC(=O)C1c2ccccc2Oc2ccccc21`, the call in experiment [1], in [2] and in experiment [3] was inactive.

For the molecule `Cc1cccc(C)c1NC(=O)CC12CCCN1CCC2`, the outcome in [1], in [2] and in [3] was inactive.

For `Cc1c(C(=O)NCCO)[n+](=O)c2ccccc2n1[O-]`, the outcome in experiment [1], in [2] and in experiment [3] was inactive.

Regarding `CC(=O)N(CC(O)CO)c1c(I)c(C(=O)NCC(O)CO)c(I)c(C(=O)NCC(O)CO)c1I` (stereo not given), the call in [1], in experiment [2] and in [3] was inactive.

Regarding `O=C(O)Cn1c(C(=O)Nc2nc(-c3ccccc3Cl)cs2)cc2ccccc21`, the result in experiment [1], in [2] and in experiment [3] was inactive.

On to `O=C(O)C(S)C(S)C(=O)O` (stereo not given), for which the outcome in experiment [1], in experiment [2] and in experiment [3] was inactive.

`CNc1c2c(nn1C)CCCC2`: the molecule was called inactive in [1], in experiment [2] and in [3].

Turning to `COCC(=O)Nc1c(I)c(C(=O)NCC(O)CO)c(I)c(C(=O)N(C)CC(O)CO)c1I` (stereo not given), the call in [1], in experiment [2] and in experiment [3] was inactive.

On to `O=C(O)[C@@H]1[C@H]2C[C@H]3c4[nH]c5ccccc5c4CCN3C[C@@H]2CC[C@@H]1O`, for which the outcome in experiment [1], in experiment [2] and in experiment [3] was inactive.

With `O=C(O)CCC(=O)O`, the result in experiment [1], in experiment [2] and in experiment [3] was inactive.

For `CN1C(C)(C)CCCC1(C)C`, the result in experiment [1], in [2] and in experiment [3] was inactive.

With `O[C@@H]1CO[C@H]2[C@@H]1OC[C@@H]2O`, the outcome in experiment [1], in experiment [2] and in experiment [3] was inactive.

Take `CC(C)c1cc2c(cc1S(=O)(=O)O)[C@@]1(C)CCC[C@@](C)(C(=O)O)[C@@H]1CC2`: the molecule was classed as inactive in experiment [1], in [2] and in experiment [3].

In the case of `NC(=O)NS(=O)(=O)c1ccc(N)cc1`, the outcome in experiment [1], in experiment [2] and in experiment [3] was inactive.

As for `CCc1nnc(NS(=O)(=O)c2ccc(N)cc2)s1`, the result in experiment [1], in experiment [2] and in experiment [3] was inactive.

In the case of `Cc1cc(C)nc(NS(=O)(=O)c2ccc(N)cc2)n1`, the molecule was classed as inactive in experiment [1], in experiment [2] and in [3].

On to `CCCCC1(COC(=O)CCC(=O)O)C(=O)N(c2ccccc2)N(c2ccccc2)C1=O`, for which the outcome in experiment [1], in [2] and in [3] was inactive.

For `CC(C)CCCC(C)CCCC(C)CCCCC(C)CCCC(C)CCCC(C)C` (stereo not given), the call in experiment [1], in experiment [2] and in [3] was inactive.

Take `CCOc1ccc(C(=O)OCCN(CC)CC)cc1`: the call in experiment [1], in [2] and in experiment [3] was inactive.

As for `O=C(CCBr)N1CCN(C(=O)CCBr)CC1`, the result in [1], in experiment [2] and in experiment [3] was inactive.

Turning to `CCN(CC)CCOC(=O)C(c1ccccc1)c1ccccc1`, the call in experiment [1], in experiment [2] and in [3] was inactive.

Take `CC1(C)[C@@H](OC(=O)CCC(=O)O)CC[C@]2(C)[C@H]3C(=O)C=C4[C@@H]5C[C@@](C)(C(=O)O)CC[C@]5(C)CC[C@@]4(C)[C@]3(C)CC[C@@H]12`: the call in experiment [1], in experiment [2] and in [3] was inactive.

With `C[n+]1ccccc1/C=N/O`, the outcome in experiment [1], in experiment [2] and in [3] was inactive.

For `CN1C(=O)CC(c2ccccc2)C1=O` (stereo not given), the molecule was called inactive in experiment [1], in [2] and in experiment [3].

Consider `Nc1ncnc2c1ncn2[C@@H]1O[C@H](COP(=O)(O)O)[C@@H](O)[C@H]1O`, for which the molecule was called inactive in [1], in experiment [2] and in experiment [3].

As to `Cc1c(NC(C)C)c(=O)n(-c2ccccc2)n1C`, the result in experiment [1], in experiment [2] and in experiment [3] was inactive.

In the case of `NS(=O)(=O)c1ccc(C(=O)O)cc1`, the result in experiment [1], in experiment [2] and in [3] was inactive.

Consider `O=C(O)Cc1cn(-c2ccccc2)nc1-c1ccc(Cl)cc1`, for which the molecule was called inactive in experiment [1], in [2] and in experiment [3].

In the case of `COC(=O)c1cccnc1`, the molecule was classed as inactive in experiment [1], in experiment [2] and in experiment [3].

In the case of `CC[N+](CC)(CC(=O)Nc1c(C)cccc1C)Cc1ccccc1`, the call in experiment [1], in experiment [2] and in experiment [3] was inactive.

Take `C1CCN2C[C@@H]3C[C@@H](CN4CCCC[C@@H]34)[C@H]2C1`: the result in experiment [1], in [2] and in [3] was inactive.

For `O=C(O)c1ccccc1OP(=O)(O)O`, the call in [1] and in experiment [2] was inactive. Further, in experiment [3], the activity, negative = inhibition is -7.01% [at 1.88 µM] (inactive).

As to `O=C(Cn1ccnc1[N+](=O)[O-])NCCO`, the molecule was classed as inactive in experiment [1], in [2] and in experiment [3].

Turning to `NCc1ccc(S(N)(=O)=O)cc1`, the call in experiment [1], in [2] and in [3] was inactive.

For the molecule `Cc1ncc(CO)c(CN)c1O`, the molecule was called inactive in experiment [1], in experiment [2] and in experiment [3].

For the molecule `O=S1(=O)OC(c2ccc(O)cc2)(c2ccc(O)cc2)c2ccccc21`, the molecule was classed as inactive in [1], in [2] and in experiment [3].

In the case of `C[C@@H](N)C(=O)O`, the outcome in experiment [1], in experiment [2] and in [3] was inactive.

On to `Cc1cc(O)cc(C)c1Cl`, for which the molecule was classed as inactive in [1], in experiment [2] and in [3].

Regarding `Cc1ccsc1/C=C/C1=NCCCN1C`, the molecule was classed as inactive in experiment [1], in experiment [2] and in experiment [3].

As to `COc1ccc(NS(=O)(=O)c2ccc(N)cc2)nn1`, the parasite growth, % of DMSO control in experiment [4] was determined as 103%. The parasite growth remaining, % of DMSO control (lower = more inhibition) in [5] stood at 101%. Also, the parasite growth, % of control (lower = inhibition) in experiment [6] is 141%. In experiment [7], this molecule returned a growth, % of control of 62.1%. Also, the molecule was classed as inactive in experiment [1], in experiment [2] and in experiment [3].

In turn, `CCOc1ccccc1O[C@H](c1ccccc1)[C@H]1CNCCO1` had a remaining parasite growth % (stronger effect = lower value) in [8] of 89.6%. Also, the activity, percent of control in [9] worked out at 63.9%. In addition, the remaining proliferation (% of control), lower = more inhibition in experiment [10] was 47.7%. The outcome in experiment [1], in experiment [2] and in experiment [3] was inactive.
